Screening results as filed in PubChem.
FBPA Giardia inh – inhibitors of Giardia lamblia fructose-1,6-bisphosphate aldolase | actives 0.71% (n = 290,000) | Potency, µM (doses to about 59.6 µM), for the others: at the top dose activity, negative = inhibition, actives largely listed as inhibitors | purified Giardia FBPA | A8B2U2; note: potency is the fitted concentration of half-maximal effect; % is set by controls: 0 for no effect and ±100 for the full control effect; nearly all actives have a fitted effect of over 55% in size
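Giardia FBPA (40 nM reagent) was preincubated 10 min at RT with compound (up to 57.5 uM final), then substrate plus GAPDH/TPI/NAD/arsenate coupling system with diaphorase/resazurin was added; resorufin fluorescence (525/598 nm) was read after 20 min.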
LmPK inhibitor – LmPK (Leishmania mexicana) enzyme inhibition. Q27686. purified LmPK, Kinase-Glo ATP luminescence, 1 h. Potency, µM (top dose mostly 57.5 µM), inactives show at the highest dose activity change, negative = inhibition, most hits filed as inhibitors. actives 0.37% (n = 290,000). AID 1721; note: potency is the fitted concentration of half-maximal effect; % is set by controls: 0 for no effect and ±100 for the full control effect
Target sequence (Q27686 whole entry, looked up): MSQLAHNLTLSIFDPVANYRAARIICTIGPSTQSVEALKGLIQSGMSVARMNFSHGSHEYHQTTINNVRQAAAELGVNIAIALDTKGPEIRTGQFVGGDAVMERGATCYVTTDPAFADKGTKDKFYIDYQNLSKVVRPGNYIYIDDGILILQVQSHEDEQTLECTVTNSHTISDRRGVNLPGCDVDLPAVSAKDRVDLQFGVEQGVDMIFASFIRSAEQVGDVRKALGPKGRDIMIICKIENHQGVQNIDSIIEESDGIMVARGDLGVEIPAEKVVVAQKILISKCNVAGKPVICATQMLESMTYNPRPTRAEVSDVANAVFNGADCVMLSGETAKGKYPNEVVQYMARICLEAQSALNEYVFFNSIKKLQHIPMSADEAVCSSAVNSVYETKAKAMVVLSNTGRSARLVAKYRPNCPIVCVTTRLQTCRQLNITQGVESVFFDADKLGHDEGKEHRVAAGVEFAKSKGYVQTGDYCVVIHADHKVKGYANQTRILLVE
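Purified LmPK (0.1 nM) with 0.5 mM PEP and 0.1 mM ADP in imidazole buffer pH 7.2 with MgCl2/KCl, 1 h at room temperature. ATP formed was read by luciferase luminescence and normalized to no-enzyme and uninhibited controls.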
Shiga inhibitor – blocks Shiga toxin action in Vero cells; inhibition, % at 38.7 µM; actives 9.2% (n = 290,000); AID 2315; Vero cells, Shiga toxin protein synthesis inhibition reporter; in the data active = inhibition mostly above about 28%, no sharp cut-off; inactive = mostly below about 43%; note: 0% is about no effect
RE007 growth inh – less growth of the S. pombe RE007 Vpr strain. AID 651644. actives 0.21% (n = 360,000). Potency, µM (titrated, usually from 92.2 µM), for inactives: at the highest dose activity change, negative = less growth, most hits filed as inhibitors. S. pombe RE007 Vpr strain, BacTiter-Glo ATP luminescence, 24 h; active = well fitted falling curve with a large enough effect; inconclusive = small, poorly fitted or top-dose-only effect; inactive = no such curve, though single readings can be large or run the other way; note: potency is the fitted concentration of half-maximal effect; % is set by controls: 0 for no effect and ±100 for the full control effect; nearly all actives have a fitted effect of over 50% in size
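Fission yeast strain RE007, carrying one chromosomally integrated HIV-1 vpr copy, was seeded at OD 0.01 in PMG+AL medium with 23 nL pinned compound. After 24 h at 30 °C and 99% humidity, viability was read by BacTiter-Glo luminescence.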
Tb PYK inh – inhibitors of Trypanosoma brucei pyruvate kinase. Q57TT1. TbPYK enzyme, Kinase-Glo Plus ATP luminescence, 45 min. Potency, µM (doses to about 76.8 µM), inactives show top-dose activity, negative = inhibition, actives largely listed as inhibitors. actives 0.12% (n = 410,000). AID 624173; note: potency is the fitted concentration of half-maximal effect; % is set by controls: 0 for no effect and ±100 for the full control effect; nearly all actives have a fitted effect of over 50% in size
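TbPYK + substrate in 50 mM TEA pH 7.2, 100 mM KCl, 10 mM MgCl2, 0.05% BSA, 0.01% Tween-20; cpd pinned; ADP 130 uM final; 45 min RT; Kinase-Glo Plus 10 min; luminescence endpoint.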
Cycloheximide cs – counter-screen hit for Shiga toxin inhibitors, cycloheximide | max response, % | cell reporter, cycloheximide protein synthesis inhibition counterscreen | actives 12% (n = 300,000) | AID 2314; in the data active = max response mostly above about 13%, no sharp cut-off; inactive = mostly below about 14%; note: read at 38.3 µM for the half of the compounds with a filed dose; 0% is about no effect
An asterisk follows results filed as active; ? = inconclusive; . = no result given; + = active, no number; [ ] = dose if it differs, or a comment. The sample as a whole holds a higher share of hits than the screen did. Unless noted, calls come from the whole dose curve; as a rule, active = well fitted curve in the direction sought with a large enough effect; inconclusive = small, poorly fitted or top-dose-only effect, or another doubt; inactive = no such curve, though single readings can be large; an effect the other way counts as inactive or inconclusive.

SMILES	FBPA Giardia inh	LmPK inhibitor	Shiga inhibitor	RE007 growth inh	Tb PYK inh	Cycloheximide cs
CCCC(=O)c1ccc2c(c1)OCCO2	7%	2%	28	-29%	0%	10
Nc1nc(SCc2ccc(F)cc2)ns1	-5%	-4%	69*	9%	-6%	40*
CCCCc1c(O)nc(SCC(=O)N2CCCCC2)[nH]c1=O	12%	1%	65	33%	2%	17*
COc1cc(/C=C2/C(=N)N3N=C(CC(=O)N4CCOCC4)SC3=NC2=O)ccc1OCc1ccc(F)cc1	.	-11%	106*	-6%	8%	40*
Cc1ccccc1CC1(CO)CCCN(C(=O)CCC(=O)c2ccccc2)C1 (centres undefined)	-6%	2%	19	2%	4%	1
CCN(CC)c1ccc(/C=N/NC(=O)CC(C)C)cc1	-2%	7%	47*	-3%	5%	47*
CC(=O)Nc1cc(-c2ccccc2)cn2c(-c3ccc(F)cc3)cnc12	.	.	.	-3%[18.4 µM]	-12%	.
COc1ccc(N2CCN(CCN3C(=O)c4ccccc4C3=O)CC2)cc1	.	1%	1	-10%	-7%	-4
CN1CCCN(c2cc(-c3ccc4ccccc4c3)nc3ccnn23)CC1	.	.	.	-13%	-9%	.
COC(=O)C1=C(C(=O)OC)[C@@H]2Nc3ccccc3[C@@]23C[C@@H](C(=O)OC)N(S(=O)(=O)c2ccc(Br)cc2)C3=N1	0%[12.9 µM]	-1%[11.5 µM]	.	.	.	.
Cc1ccc(-c2nc(C#N)c(N3CCC(C)CC3)o2)cc1	5%	3%	65	2%	0%	17*
O=C(COn1nnc2ccccc21)NCC1CCCCC1	3%	-3%	89	-9%	-8%	28*
COCCn1c(C)cc(C(=O)CSc2cc(C)c3ccc(OC)cc3n2)c1C	-2%	3%	34	19%	-6%	18*
O=C(c1ccco1)n1c(=S)nc2ccccn21	?	14µM*	115*	-4%	-19%	68*
CC/C(=N\NC(=O)c1c[nH]c2ccccc12)c1cccs1	-12%	-1%	61*	6%	5%	62*
COC(=O)c1cc(-c2ccc(OC)c(OC)c2)on1	-3%	-8%	6	-18%	0%	-5
Brc1ccccc1-c1nnc(CSc2nnnn2-c2ccccc2)o1	7%	-6%	54*	-17%	-5%	29*
O=c1c2ccccc2ncn1Cc1ccc(Cl)cc1	0%	1%	-11	-2%	-1%	1
COc1cccc(NC(=O)c2ccc(CN3CCOCC3)cc2)c1	1%	?	33	-10%	-13%	22*
CCOCCCNC(=O)C1CCN(Cc2cccc(OCc3ccccc3)c2)CC1	?	-2%	1	1%	2%	7
CN(CCC1CCOCC1)C(=O)c1cc(COc2c(F)cccc2F)on1	.	2%	23	-7%	-6%	27*
COc1cc(/C=C/C(=O)c2ccc(O)cc2)ccc1OCC#N	7%	5%	85*	-4%	-3%	71*
CCn1c(O)c(C=Nc2ccccc2)sc1=O	1%	0%	35	55%	2%	7
CN1CC[C@@]2(CCCN(C(=O)c3cccn3C)C2)C1	-8%	.	.	.	-6%	.
Cc1ccccc1Nc1nc(N)nc(COC(=O)C2CCCCC2)n1	2%	1%	70*	-7%	-3%	71*
CC(C(=O)NC(C)(C)C)N(C(=O)CS(=O)CC(=O)Nc1ccc(F)cc1)C1CCCC1 (centres undefined)	18%	0%	-2	8%	2%	-8
Cc1ccc(OCC(=O)c2cc(C)n(Cc3cccs3)c2C)c([N+](=O)[O-])n1	1%	1%	31	3%	2%	36*
O=C(NCc1ccccc1)c1cccc(COc2ccccc2Cl)c1	-1%	3%	120*	-2%	6%	61*
N#CCCn1cc(/C=N/NC(N)=S)c(-c2ccc(-c3ccccc3)cc2)n1	-5%	-3%	7	4%	-2%	-2
CCCSc1nc2cc(C)c(C)cc2n1CC(C)O (centres undefined)	?	4%	72*	-8%	0%	26*
